Reference: the supplement of paper PMC7156485
± gives the standard deviation of the averaged measurements.

What was measured:
Settings in all cases: concentration: 10 µM; 24 h
HCC1569 [1] = test: cell number relative to DMSO (% of DMSO); higher = more cells (less growth inhibition / toxicity)
Summary of the method: (§1)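 Six fields per well were imaged at ×10 after the cells were fixed in 3.7% formaldehyde and stained with a rabbit anti-H1.0 antibody, an AlexaFluor 647 secondary and DAPI. The HCC1569 and TDF cells had been plated at 800 per well in 384-well plates (RPMI, 10% FBS) and treated in triplicate with compounds at 10 µM for 24 h at 37 °C. The values are the median of replicates of H1.0 nuclear intensity or cell number, as percent of the plate control. Smoothing for positional effects was applied to HCC1569 data.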

TDF [2] = test: as above
Summary of the method: as §1

TDF [3] = test: H1.0 immunofluorescence intensity relative to DMSO (% of DMSO); higher = stronger H1.0 induction, active = 120 or more
Summary of the method: as §1

HCC1569 [4] = test: H1.0 immunofluorescence intensity relative to DMSO (% of DMSO); higher = stronger H1.0 induction, active = 140 or more
Summary of the method: as §1
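Throughout, for H1.0 immunofluorescence intensity relative to DMSO: TDF is a line of transformed human dermal fibroblasts of mesenchymal origin.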
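Throughout, for cell number relative to DMSO: TDF denotes transformed human dermal fibroblasts of mesenchymal origin.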

Q: For `CCCN1CCCC2Cc3[nH]ncc3CC21.Cl` (single isomer, unassigned; (-)) [(-)-Quinpirole hydrochloride], which cell number (HCC1569 [1]) is on record?
A: 99.3

Q: What about the cell number (TDF [2]) of the same molecule?
A: 101

Q: And the H1.0 immunofluorescence intensity (TDF [3])?
A: 87.5 (inactive)

Q: And the H1.0 immunofluorescence intensity (HCC1569 [4])?
A: 100 (inactive)

Q: For `CNC1CC(c2ccc(Cl)c(Cl)c2)c2ccccc21.Cl` (stereo not drawn) [Indatraline hydrochloride], which cell number (HCC1569 [1]) is on record?
A: 84.1

Q: What about the cell number (TDF [2]) of the same molecule?
A: 85.9

Q: What about the H1.0 immunofluorescence intensity (TDF [3]) of the same molecule?
A: 110 (inactive)

Q: What about the H1.0 immunofluorescence intensity (HCC1569 [4]) of the same molecule?
A: 133 (inactive)

Q: With `NC(N)=NOCC[C@H](N)C(=O)O.O=S(=O)(O)O` [L-Canavanine sulfate] as the molecule, how does the cell number (HCC1569 [1]) read?
A: 101

Q: And the cell number (TDF [2])?
A: 81.3

Q: What about the H1.0 immunofluorescence intensity (TDF [3]) of the same molecule?
A: 107 (inactive)

Q: What about the H1.0 immunofluorescence intensity (HCC1569 [4]) of the same molecule?
A: 107 (inactive)

Q: With `COc1ccc2c(c1O)-c1c(OC)c(OC)cc3c1C(C2)N(C)CC3.Cl` (single isomer, unassigned; (+)) [(+)-Isocorydine hydrochloride] as the molecule, how does the cell number (HCC1569 [1]) read?
A: 103

Q: And the cell number (TDF [2])?
A: 107

Q: And the H1.0 immunofluorescence intensity (TDF [3])?
A: 94.5 (inactive)

Q: And the H1.0 immunofluorescence intensity (HCC1569 [4])?
A: 91.4 (inactive)

Q: Which results are given for `COc1cc2c(c3oc4cccc(O)c4c(=O)c13)C1C=COC1O2` (stereo not drawn) [Sterigmatocystin]?
A: cell number (HCC1569 [1]): 80.2; cell number (TDF [2]): 75.6; H1.0 immunofluorescence intensity (TDF [3]): 96.5 (inactive); H1.0 immunofluorescence intensity (HCC1569 [4]): 92.2 (inactive)

Q: `O=C1C=C2C(=CCOC2O)O1` (stereo not drawn) [Patulin] was tested. Which cell number (HCC1569 [1]) did it give?
A: 22.4

Q: And the cell number (TDF [2])?
A: 8.4

Q: And the H1.0 immunofluorescence intensity (TDF [3])?
A: 224 (active)

Q: What about the H1.0 immunofluorescence intensity (HCC1569 [4]) of the same molecule?
A: 132 (inactive)

Q: What does the source list for `C=CC12CN(C)C3C4COC(CC41)C1(C(=O)Nc4ccccc41)C32.Cl` (stereo not drawn)?
A: cell number (HCC1569 [1]): 102; cell number (TDF [2]): 111; H1.0 immunofluorescence intensity (TDF [3]): 101 (inactive); H1.0 immunofluorescence intensity (HCC1569 [4]): 94.5 (inactive)

Q: `COc1cc(C2c3cc4c(cc3C(O)C3COC(=O)C23)OCO4)cc(OC)c1O` (stereo not drawn) [4'-Demethylpipodophyllotoxin] was tested. Which cell number (HCC1569 [1]) did it give?
A: 59.6

Q: And the cell number (TDF [2])?
A: 12.7

Q: What about the H1.0 immunofluorescence intensity (TDF [3]) of the same molecule?
A: 157 (active)

Q: And the H1.0 immunofluorescence intensity (HCC1569 [4])?
A: 132 (inactive)

Q: How did the cell number (HCC1569 [1]) turn out when `CCCn1c(=O)c2[nH]c(C3CCCC3)nc2n(CCCOC(=O)c2ccc(S(=O)(=O)F)cc2)c1=O` was run?
A: 99.7

Q: What about the cell number (TDF [2]) of the same molecule?
A: 110

Q: And the H1.0 immunofluorescence intensity (TDF [3])?
A: 90.1 (inactive)

Q: And the H1.0 immunofluorescence intensity (HCC1569 [4])?
A: 77.2 (inactive)

Q: With `CC1OC(OC2CC(O)C3(CO)C4C(O)CC5(C)C(C6=CC(=O)OC6)CCC5(O)C4CCC3(O)C2)C(O)C(O)C1O` (single isomer, unassigned; (-)) [(-)-Ouabain] as the molecule, how does the cell number (HCC1569 [1]) read?
A: 49.5 ± 1.9

Q: What about the cell number (TDF [2]) of the same molecule?
A: 42.1 ± 1.4

Q: What about the H1.0 immunofluorescence intensity (TDF [3]) of the same molecule?
A: 119 (inactive)

Q: And the H1.0 immunofluorescence intensity (HCC1569 [4])?
A: 130 (inactive)

Q: For `C[N+](C)(C)CCCCCCCCCC[N+](C)(C)C.[Br-].[Br-]` [Decamethonium dibromide], which cell number (HCC1569 [1]) is on record?
A: 101

Q: And the cell number (TDF [2])?
A: 100

Q: And the H1.0 immunofluorescence intensity (TDF [3])?
A: 91.7 (inactive)

Q: And the H1.0 immunofluorescence intensity (HCC1569 [4])?
A: 88.8 (inactive)

Q: How did the cell number (HCC1569 [1]) turn out when `CN1CCC2(CCN3CCc4c(oc5ccccc45)C3C2)N(C)C1=O.Cl` (stereo not drawn) was run?
A: 102

Q: What about the cell number (TDF [2]) of the same molecule?
A: 91

Q: What about the H1.0 immunofluorescence intensity (TDF [3]) of the same molecule?
A: 95 (inactive)

Q: And the H1.0 immunofluorescence intensity (HCC1569 [4])?
A: 110 (inactive)

Q: What does the source list for `CN1CC(NS(=O)(=O)N(C)C)CC2c3cccc4c3c(cn4C)CC21` (stereo not drawn) [Mesulergine]?
A: cell number (HCC1569 [1]): 100; cell number (TDF [2]): 103; H1.0 immunofluorescence intensity (TDF [3]): 93.4 (inactive); H1.0 immunofluorescence intensity (HCC1569 [4]): 120 (inactive)

Q: `Cl.NCCc1ccc(S(=O)(=O)F)cc1` [4-(2-Aminoethyl)benzenesulfonyl fluoride hydrochloride] was tested. Which cell number (HCC1569 [1]) did it give?
A: 100

Q: What about the cell number (TDF [2]) of the same molecule?
A: 107

Q: What about the H1.0 immunofluorescence intensity (TDF [3]) of the same molecule?
A: 93.2 (inactive)

Q: And the H1.0 immunofluorescence intensity (HCC1569 [4])?
A: 88.6 (inactive)

Q: What does the source list for `Cl.c1ccc2sc(C3(N4CCCCC4)CCCCC3)cc2c1` [BTCP hydrochloride]?
A: cell number (HCC1569 [1]): 100; cell number (TDF [2]): 106; H1.0 immunofluorescence intensity (TDF [3]): 88.2 (inactive); H1.0 immunofluorescence intensity (HCC1569 [4]): 96.6 (inactive)

Q: Which cell number (HCC1569 [1]) does the source give for `Br.CCC1CN2CCc3cc(OC)c(OC)cc3C2CC1CC1NCCc2cc(O)c(OC)cc21` (stereo not drawn) here?
A: 59.6

Q: What about the cell number (TDF [2]) of the same molecule?
A: 21.4

Q: And the H1.0 immunofluorescence intensity (TDF [3])?
A: 135 (active)

Q: And the H1.0 immunofluorescence intensity (HCC1569 [4])?
A: 104 (inactive)

Q: Which results are given for `CC(=O)OCC1=CC2C3C(C)(C)C3(OC(=O)Cc3ccccc3)CC(C)C2(O)C2C=C(C)C(=O)C2(O)C1` (stereo not drawn) [12-Deoxyphorbol 13-phenylacetate 20-acetate]?
A: cell number (HCC1569 [1]): 90.8; cell number (TDF [2]): 74; H1.0 immunofluorescence intensity (TDF [3]): 105 (inactive); H1.0 immunofluorescence intensity (HCC1569 [4]): 137 (inactive)

Q: For `CC1CC2CCC(O2)C(C)C(=O)OC(C)CC2CCC(O2)C(C)C(=O)OC(C)CC2CCC(O2)C(C)C(=O)OC(C)CC2CCC(O2)C(C)C(=O)O1` (stereo not drawn) [Nonactin], which cell number (HCC1569 [1]) is on record?
A: 60.4

Q: What about the cell number (TDF [2]) of the same molecule?
A: 50.1

Q: What about the H1.0 immunofluorescence intensity (TDF [3]) of the same molecule?
A: 118 (inactive)

Q: What about the H1.0 immunofluorescence intensity (HCC1569 [4]) of the same molecule?
A: 148 (active)

Q: Which cell number (HCC1569 [1]) does the source give for `CCC(C)CC(C)N` (stereo not drawn) [1,3-dimethylpentylamine] here?
A: 103

Q: What about the cell number (TDF [2]) of the same molecule?
A: 106

Q: And the H1.0 immunofluorescence intensity (TDF [3])?
A: 99 (inactive)

Q: And the H1.0 immunofluorescence intensity (HCC1569 [4])?
A: 96.9 (inactive)

Q: How did the cell number (HCC1569 [1]) turn out when `CC1=CC23C(=O)C(C=C(CO)C(O)C2(O)C1O)C1C(CC3C)C1(C)C` (stereo not drawn) [Ingenol] was run?
A: 102

Q: What about the cell number (TDF [2]) of the same molecule?
A: 107

Q: And the H1.0 immunofluorescence intensity (TDF [3])?
A: 94.7 (inactive)

Q: And the H1.0 immunofluorescence intensity (HCC1569 [4])?
A: 80 (inactive)

Q: For `CC1CCC2(O)C3(C)CC4(O)OC2(C1O)C1(O)C3(O)C(OC(=O)c2ccc[nH]2)C(O)(C(C)C)C41C` (stereo not drawn) [Ryanodine], which cell number (HCC1569 [1]) is on record?
A: 106

Q: And the cell number (TDF [2])?
A: 101

Q: And the H1.0 immunofluorescence intensity (TDF [3])?
A: 93 (inactive)

Q: What about the H1.0 immunofluorescence intensity (HCC1569 [4]) of the same molecule?
A: 88 (inactive)

Q: Which cell number (HCC1569 [1]) does the source give for `COCC1OC(=O)c2coc3c2C1(C)C1=C(C3=O)C2CCC(=O)C2(C)CC1OC(C)=O` (stereo not drawn) [Wortmannin] here?
A: 43.3

Q: What about the cell number (TDF [2]) of the same molecule?
A: 91.8

Q: What about the H1.0 immunofluorescence intensity (TDF [3]) of the same molecule?
A: 90.9 (inactive)

Q: And the H1.0 immunofluorescence intensity (HCC1569 [4])?
A: 140 (inactive)
